Test results as given in PubChem BioAssay.
Calls of active or inactive are those of the source.

Tests used:
[1] = adipocyte viability effects, profiling panel, cell-based, 3T3-L1 adipocytes, calcein-AM fluorescence, 48 h, basal (AID 1163); details: 3T3-L1 adipocytes viability, higher = more signal
[2] = HepG2 cell viability effects, profiling panel, calcein-AM fluorescence, 48 h, basal (AID 1164); details: higher = more signal
[3] = MM1S cell viability effects, profiling panel, calcein-AM fluorescence, 48 h, basal (AID 1165); details: higher = more signal;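 note: viability of MM1S multiple myeloma cells under basal unstimulated conditions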
[4] = basal RPMI8226 viability, no added stimulus, profiling panel, cell-based, calcein-AM fluorescence, 48 h, PK04 Diversity Set (AID 1166); details: RPMI8226 myeloma viability, higher = more signal;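 note: cells grown under basal conditions without added stimulus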
[5] = basal HepG2 mitochondrial membrane potential changes, profiling panel, cell-based, JC-1 fluorescence, 24 h, 100 nL compound (AID 1167); details: higher = more signal
[6] = basal 3T3-L1 adipocyte mitochondrial potential changes, profiling panel, cell-based, JC-1 fluorescence, 3T3-L1 adipocytes, 24 h, 100 nL compound (AID 1168); details: JC-1 mitochondrial fluorescence, higher = more signal, called active from +8 up or from −8 down
[7] = basal RPMI8226 mitochondrial membrane potential changes, profiling panel, cell-based, JC-1 fluorescence, 24 h, 100 nL compound (AID 1169); details: RPMI8226 myeloma, JC-1 mitochondrial potential fluorescence, higher = more signal
[8] = basal MM1S mitochondrial membrane potential changes, profiling panel, cell-based, JC-1 fluorescence, 24 h, 100 nL compound (AID 1170); details: higher = more signal
[9] = A549 lung cancer cell viability effects, profiling panel, resazurin fluorescence, 24 h, PK04 Diversity Set (AID 1171); details: higher = more signal, called active from +8 up or from −8 down
[10] = HepG2 liver cancer cell viability effects, profiling panel, resazurin fluorescence, 24 h, PK04 Diversity Set (AID 1172); details: higher = more signal
[11] = basal S. cerevisiae growth modulation, no modifier, primary screen, OD600, strain BY4716, 24 h, basal condition (AID 1173); details: OD600, 24 h, higher = more signal, called active from +8 up or from −8 down
[12] = MM1S myeloma cell viability, profiling panel, resazurin fluorescence, basal, 24 h, PK04 Diversity Set (AID 1174); details: higher = more signal, called active from +8 up or from −8 down;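 note: MM1S multiple myeloma cell line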
[13] = target: Dihydroorotate dehydrogenase (quinone), mitochondrial (Plasmodium falciparum (isolate 3D7)) (UniProt Q08210); assay: PfDHODH enzyme inhibitors, primary screen, biochemical, C-terminal His tag, absorbance 600 nm (AID 1175); details: DCIP absorbance 600 nm, higher = more signal, called active from +8 up or from −8 down;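 note: recombinant parasite enzyme with a five histidine tag at its C terminus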
Sequence of Dihydroorotate dehydrogenase (quinone), mitochondrial (Plasmodium falciparum (isolate 3D7)) (Q08210 whole entry, looked up): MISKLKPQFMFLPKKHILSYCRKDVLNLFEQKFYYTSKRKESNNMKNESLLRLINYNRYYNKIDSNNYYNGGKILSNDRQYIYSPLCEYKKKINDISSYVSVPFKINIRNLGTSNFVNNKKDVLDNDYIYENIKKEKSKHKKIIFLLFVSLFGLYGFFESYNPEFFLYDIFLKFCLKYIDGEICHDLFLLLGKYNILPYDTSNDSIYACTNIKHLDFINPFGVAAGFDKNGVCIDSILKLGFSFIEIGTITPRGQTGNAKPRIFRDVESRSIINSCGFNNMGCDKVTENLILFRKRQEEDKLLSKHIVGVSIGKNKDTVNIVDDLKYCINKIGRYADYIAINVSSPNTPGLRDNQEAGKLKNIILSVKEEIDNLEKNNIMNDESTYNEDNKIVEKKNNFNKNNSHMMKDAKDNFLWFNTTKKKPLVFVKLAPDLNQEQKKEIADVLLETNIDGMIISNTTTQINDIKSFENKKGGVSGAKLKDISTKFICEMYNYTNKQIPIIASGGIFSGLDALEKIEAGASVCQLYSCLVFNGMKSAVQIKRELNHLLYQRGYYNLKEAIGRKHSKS

[14] = S. cerevisiae RM11-1a growth modifiers, primary screen, strain RM11-1a, OD600, basal, 24 h (AID 1177); details: OD600, 24 h, higher = more signal, called active from +8 up or from −8 down;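 note: cultures grown under basal conditions with no added stressor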
[15] = E. coli acrAB mutant growth effects, primary screen, E. coli filamentation inducers, strain DRC39, OD650, 24 h (AID 1178); details: higher = more signal, called active from +8 up or from −8 down;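 note: growth measured as culture turbidity by optical density at 650 nm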
[16] = E. coli acrAB mutant growth effects, primary screen, E. coli filamentation inducers, strain DRC39, OD650, 48 h (AID 1179);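 note: screen aims at cell division blockers that make cells filament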; details: E. coli DRC39 delta-acrAB growth, higher = more signal, called active from +8 up or from −8 down
[17] = RPMI8226 myeloma cell viability, profiling panel, resazurin fluorescence, basal, 24 h, PK04 Diversity Set (AID 1180); details: higher = more signal;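 note: RPMI8826 multiple myeloma cell line at 5000 cells per well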
[18] = target: E3 ubiquitin-protein ligase XIAP (Homo sapiens) (UniProt P98170); assay: XIAP binders, primary screen, biophysical, small-molecule microarray, fluorescence 635 nm (AID 1181); details: small-molecule microarray binding, higher = more signal;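 note: score merges 667 nm emission and signal to noise over triplicate slides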
Sequence of E3 ubiquitin-protein ligase XIAP (Homo sapiens) (P98170 whole entry, looked up): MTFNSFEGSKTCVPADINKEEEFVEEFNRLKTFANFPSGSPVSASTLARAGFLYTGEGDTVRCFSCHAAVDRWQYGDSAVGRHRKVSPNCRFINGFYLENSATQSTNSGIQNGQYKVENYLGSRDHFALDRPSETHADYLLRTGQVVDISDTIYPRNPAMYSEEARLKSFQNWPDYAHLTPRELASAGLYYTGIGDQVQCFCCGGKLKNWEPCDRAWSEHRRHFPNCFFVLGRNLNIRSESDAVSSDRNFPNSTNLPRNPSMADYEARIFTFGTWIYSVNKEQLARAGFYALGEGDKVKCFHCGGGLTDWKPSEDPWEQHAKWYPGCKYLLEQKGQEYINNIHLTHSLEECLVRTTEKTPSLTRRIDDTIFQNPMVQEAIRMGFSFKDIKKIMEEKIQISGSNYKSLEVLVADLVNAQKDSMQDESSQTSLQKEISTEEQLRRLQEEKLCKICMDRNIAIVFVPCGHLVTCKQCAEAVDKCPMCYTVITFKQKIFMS

[19] = system: XIP peptide (Xip251-270) binding; assay: small-molecule binders of XIP peptide, primary screen, biochemical, small-molecule microarray, fluorescence 635/667 nm, 0.1 µg/mL protein (AID 1182); details: fluorescent protein binding, 635 nm, higher = more signal, called active from +8 up or from −8 down
XIP peptide (Xip251-270) = assay: small-molecule binders of XIP peptide, primary screen, biochemical, small-molecule microarray, fluorescence 635/667 nm, 0.5 µg/mL protein (AID 1183); details: small-molecule microarray binding, fluorescence 635 nm; higher = more signal

C=C(CCCC)/C(=C/C[C@@H](OC(=O)c1ccncc1)c1ccc(OCCO)cc1)c1cnc2ccccc2c1
z-score [1]: 1.56 | z-score [2]: -0.375 | z-score [3]: -1.52 | z-score [4]: -0.393 | z-score [5]: 2.07 | z-score [6]: -0.0617 (inactive) | z-score [7]: -0.344 | z-score [8]: 0.279 | z-score [9]: 0.395 (inactive) | z-score [10]: 0.0347 | z-score [11]: -2.64 (inactive) | z-score [12]: 0.803 (inactive) | composite z-score [13]: -2.2 (inactive) | z-score [14]: 0.365 (inactive) | z-score [15]: 1 (inactive) | z-score [16]: 0.734 (inactive) | z-score [17]: 1.59 | composite z-score [18]: -0.035 | composite z-score [19]: 0.384 (inactive) | composite z-score (XIP peptide (Xip251-270)): 0.697

C=CCC1(CC=C)C[C@H]2CO[C@H](c3ccc(OC)cc3)N2C1=O
z-score [1]: 0.683 | z-score [2]: -0.88 | z-score [3]: 0.347 | z-score [4]: 0.0778 | z-score [5]: 0.872 | z-score [6]: 0.773 (inactive) | z-score [7]: -0.245 | z-score [8]: 0.278 | z-score [9]: 0.771 (inactive) | z-score [10]: 1.01 | z-score [11]: -4.05 (inactive) | z-score [12]: -1.19 (inactive) | composite z-score [13]: 0.621 (inactive) | z-score [14]: -0.169 (inactive) | z-score [15]: 1.51 (inactive) | z-score [16]: 1.03 (inactive) | z-score [17]: 0.765 | composite z-score [18]: -0.323 | composite z-score [19]: 0.842 (inactive) | composite z-score (XIP peptide (Xip251-270)): 0.739

COCCOC(=O)N1C(=O)[C@@]2(c3cc(C#CCCO)ccc31)[C@H](c1ccccc1OCCO)N1[C@H](c3ccccc3)[C@H](c3ccccc3)OC(=O)[C@H]1[C@@H]2C(=O)NC[C@H](O)c1ccccc1
z-score [1]: 0.915 | z-score [2]: -0.527 | z-score [3]: -0.377 | z-score [4]: -1.11 | z-score [5]: 0.278 | z-score [6]: 1.96 (inactive) | z-score [7]: -0.73 | z-score [8]: -1.3 | z-score [9]: 1.56 (inactive) | z-score [10]: 1.43 | z-score [11]: -0.769 (inactive) | z-score [12]: 0.716 (inactive) | composite z-score [13]: -0.375 (inactive) | z-score [14]: -0.404 (inactive) | z-score [15]: 2.24 (inactive) | z-score [16]: 2.23 (inactive) | z-score [17]: 0.433 | composite z-score [18]: -0.0446 | composite z-score [19]: 0.533 (inactive) | composite z-score (XIP peptide (Xip251-270)): 0.705

CCCNC(=O)[C@@]1(Sc2ccc(C)cc2)CC(=O)N(Cc2cc(C(F)(F)F)cc(C(F)(F)F)c2)[C@@H]1c1ccc(CO)cc1I
z-score [1]: 0.66 | z-score [2]: 1.28 | z-score [3]: -2.53 | z-score [4]: -1.3 | z-score [5]: 0.848 | z-score [6]: 1.18 (inactive) | z-score [7]: -0.649 | z-score [8]: -1.24 | z-score [9]: 0.0086 (inactive) | z-score [10]: 1.05 | z-score [11]: -5.79 (inactive) | z-score [12]: -1.68 (inactive) | composite z-score [13]: -0.684 (inactive) | z-score [14]: -5 (inactive) | z-score [15]: 0.961 (inactive) | z-score [16]: 1.4 (inactive) | z-score [17]: -1.55 | composite z-score [18]: -0.0925 | composite z-score [19]: 0.459 (inactive) | composite z-score (XIP peptide (Xip251-270)): 0.816

C[N+](C)(C)CCCC[C@@H]1NC(=O)[C@@H]2C[C@H](C(=O)NCCCCCNC(=O)CS)[C@H](c3ccc(O)cc3)N2C1=O
z-score [1]: 1.09 | z-score [2]: -0.792 | z-score [3]: -0.982 | z-score [4]: 0.027 | z-score [5]: 2 | z-score [6]: 0.385 (inactive) | z-score [7]: 0.289 | z-score [8]: -0.336 | z-score [9]: 1.09 (inactive) | z-score [10]: -0.122 | z-score [11]: -1.15 (inactive) | z-score [12]: 0.941 (inactive) | composite z-score [13]: -1.15 (inactive) | z-score [14]: -1.36 (inactive) | z-score [15]: 0.513 (inactive) | z-score [16]: 0.355 (inactive) | z-score [17]: 1.55 | composite z-score [18]: 0.0471 | composite z-score [19]: 0.609 (inactive) | composite z-score (XIP peptide (Xip251-270)): 0.184

CC(C)(C)OC(=O)CC[C@@]12N=C(c3ccc(OCCCO)cc3)O[C@@H]1c1ccccc1N(Cc1ccccc1)C2=O
z-score [1]: 1.87 | z-score [2]: -0.186 | z-score [3]: -1.9 | z-score [4]: -3.34 | z-score [5]: 0.624 | z-score [6]: 1.69 (inactive) | z-score [7]: -0.778 | z-score [8]: 1.44 | z-score [9]: 0.345 (inactive) | z-score [10]: 0.375 | z-score [11]: -0.075 (inactive) | z-score [12]: -0.0313 (inactive) | composite z-score [13]: 0.463 (inactive) | z-score [14]: 1.17 (inactive) | z-score [15]: 1.59 (inactive) | z-score [16]: 0.358 (inactive) | z-score [17]: 0.574 | composite z-score [18]: -0.635 | composite z-score [19]: 1.63 (inactive) | composite z-score (XIP peptide (Xip251-270)): 0.693

COCCOC(=O)N1C(=O)[C@@]2(c3cc(C#CC4(O)CCCCCC4)ccc31)[C@H](c1ccccc1OCCO)N1[C@H](c3ccccc3)[C@H](c3ccccc3)OC(=O)[C@H]1[C@@H]2C(=O)Nc1nc2ccccc2s1
z-score [1]: 1.65 | z-score [2]: -0.133 | z-score [3]: -2.71 | z-score [4]: -4.28 | z-score [5]: -2.52 | z-score [6]: 1.52 (inactive) | z-score [7]: -1.14 | z-score [8]: -0.807 | z-score [9]: 0.611 (inactive) | z-score [10]: 0.189 | z-score [11]: 1.15 (inactive) | z-score [12]: -0.326 (inactive) | composite z-score [13]: 0.764 (inactive) | z-score [14]: 2.77 (inactive) | z-score [15]: -0.0438 (inactive) | z-score [16]: 0.61 (inactive) | z-score [17]: -0.346 | composite z-score [18]: -0.0765 | composite z-score [19]: 1.65 (inactive) | composite z-score (XIP peptide (Xip251-270)): 0.649

COc1ccc([Si](C)(C)[C@H]2[C@H](CC(=O)N3Cc4ccccc4C[C@H]3CO)O[C@@]3(C(=O)N(Cc4cccc(N5C(=O)COc6ccccc65)c4)c4ccccc43)[C@@H]2C)cc1
z-score [1]: 1.8 | z-score [2]: -0.0432 | z-score [3]: -0.227 | z-score [4]: -1.19 | z-score [5]: 2.09 | z-score [6]: 0.335 (inactive) | z-score [7]: -1.15 | z-score [8]: 0.424 | z-score [9]: -0.987 (inactive) | z-score [10]: -0.593 | z-score [11]: -0.855 (inactive) | z-score [12]: -1.11 (inactive) | composite z-score [13]: -0.0999 (inactive) | z-score [14]: 2.03 (inactive) | z-score [15]: 1.48 (inactive) | z-score [16]: -0.185 (inactive) | z-score [17]: -0.668 | composite z-score [18]: -0.163 | composite z-score [19]: 1.83 (inactive) | composite z-score (XIP peptide (Xip251-270)): 0.618

O=C1c2ccccc2[C@](Cc2ccccc2I)(C(=O)O)[C@H](c2ccc(CO)cc2)N1Cc1ccccc1Cl
z-score [1]: 1 | z-score [2]: -0.504 | z-score [3]: -0.089 | z-score [4]: -1.18 | z-score [5]: -0.172 | z-score [6]: 0.571 (inactive) | z-score [7]: -0.565 | z-score [8]: 0.295 | z-score [9]: 0.177 (inactive) | z-score [10]: 0.722 | z-score [11]: -2.78 (inactive) | z-score [12]: 1.34 (inactive) | composite z-score [13]: -0.812 (inactive) | z-score [14]: -1.29 (inactive) | z-score [15]: -0.0031 (inactive) | z-score [16]: -0.11 (inactive) | z-score [17]: 0.601 | composite z-score [18]: -0.148 | composite z-score [19]: 0.8 (inactive) | composite z-score (XIP peptide (Xip251-270)): 0.507
